# Rab9 prom act: Rab9 promoter activation. Huh7 Rab9 promoter-luciferase reporter, luminescence, 24 h. Potency, µM (highest dose often 9.22 µM), for inactives: top-dose activation, negative = inhibition, usual class: activators. 2.8% of 320,000 active. AID 485297; also: % of control where 0% means no effect; nearly all actives have a fitted effect of over 60% in size
#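 Huh7 cells stably carrying Rab9 promoter–luciferase reporter, plated 1500 cells/well, compound added after 2 h and incubated 24 h at 37 °C; luciferase luminescence then read after 10 min with detection reagent.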
# SMN2 splice enh: SMN2 splice variant enhancement; HEK293 SMN2-luciferase splicing reporter, luminescence, 30-36 h; Potency, µM (top dose mostly 46.1 µM), for the others: at the top dose activity change, positive = activation, actives largely listed as activators; 2.8% of 210,000 active; AID 1458; also: % of control where 0% means no effect; nearly all actives have a fitted effect of over 55% in size
#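 qHTS luciferase splicing reporter: luminescence rises when SMN2 exon 7 is included in transfected HEK293 cells. Compound exposure lasted 30-36 h at 37C, with 4.5 mM final sodium butyrate as control, followed by a ONE-Glo read.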
# ELG1 genotoxic: induces genotoxicity in HEK293T cells with luciferase-tagged ELG1; HEK293T ELG1-luciferase reporter, luminescence, 16 h; Potency, µM (top dose mostly 46 µM), for inactives: at the top dose activity change, positive = activation, most hits filed as activators; 1.3% of 330,000 active; AID 504466; also: % of control where 0% means no effect; nearly all actives have a fitted effect of over 60% in size
#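 After overnight (16 hr) compound treatment at 37 °C, ELG1-luciferase HEK293T cells were lysed with ONE-Glo; luminescence quantified 30 min later at room temperature.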
# ELG1 repair inh: inhibitors of ELG1-dependent DNA repair in HEK293T cells; HEK293T ELG1-luciferase reporter, luminescence, 16 h; DNA damage induced by 5-fluorouridine; Potency, µM (doses to about 46.1 µM), for the others: top-dose activity change, negative = inhibition, hits mostly inhibitors; 2.3% of 330,000 active; also: % is scaled to controls: 0 for no effect and ±100 for the full control effect; nearly all actives have a fitted effect of over 55% in size
#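 Overnight (16 hr) co-exposure of 2,000 cells/well to 5-fluorouridine and compound at 37 °C preceded detection. Luciferase was quantified via ONE-Glo luminescence; loss of signal denotes inhibition.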
# FLuc counter: firefly luciferase modulation, counter-screen for miR-21 project; purified FLuc, Km substrates, luminescence inhibition; Potency, µM (titrated, usually from 57.5 µM), for the others: at the top dose activity change, negative = inhibition, actives largely listed as inhibitors; 6.9% of 360,000 active; AID 588342;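 also: plate controls were vehicle for no effect and reference inhibitor for full effect; nearly all actives have a fitted effect of over 55% in size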
# Target sequence (P08659 whole entry, looked up): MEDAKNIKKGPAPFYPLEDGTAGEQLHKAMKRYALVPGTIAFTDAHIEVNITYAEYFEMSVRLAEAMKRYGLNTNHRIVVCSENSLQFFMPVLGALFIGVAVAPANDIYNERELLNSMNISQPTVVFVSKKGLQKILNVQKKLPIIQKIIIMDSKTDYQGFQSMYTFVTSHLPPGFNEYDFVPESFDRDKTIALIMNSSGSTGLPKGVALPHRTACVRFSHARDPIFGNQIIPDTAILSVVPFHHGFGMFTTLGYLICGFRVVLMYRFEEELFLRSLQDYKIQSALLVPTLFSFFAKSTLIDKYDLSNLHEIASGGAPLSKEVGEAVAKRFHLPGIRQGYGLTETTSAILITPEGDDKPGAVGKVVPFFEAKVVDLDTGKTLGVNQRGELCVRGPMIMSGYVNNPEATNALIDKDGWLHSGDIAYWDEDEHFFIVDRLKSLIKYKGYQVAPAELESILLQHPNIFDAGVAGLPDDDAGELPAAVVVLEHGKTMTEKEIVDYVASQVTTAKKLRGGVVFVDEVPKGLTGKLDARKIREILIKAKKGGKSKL
#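 Purified P. pyralis luciferase (10nM final) with 10uM D-luciferin and 10uM ATP (Km levels) in 50mM Tris acetate pH 7.5, 10mM Mg acetate, 0.01% Tween-20, 0.05% BSA; qHTS 6-point titration, ~60 µM downward; luminescence read.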
# NPC1 prom act: activates the NPC1 promoter | Huh7 NPC1 promoter luciferase reporter, 24 h | Potency, µM (series often up to 9.22 µM), without a hit: at the highest dose activation, hits mostly activators | 2.4% of 320,000 active; also: % of control where 0% means no effect; nearly all actives have a fitted effect of over 60% in size
#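 Luminescence from an NPC1 promoter-driven luciferase reporter in stably transfected Huh7 cells was measured after 24 h compound treatment at 37 °C, followed by 10 min ambient incubation with luciferase detection reagent.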
# The depositor's hits bear a star; ? = inconclusive; nt = no result given; [ ] = another dose, or the depositor's remark. A selection: hits, their analogues and other compounds. The true share with any hit is near 9.3%. Calls follow the shape of the dose curve; as a rule, active = well fitted curve in the direction sought with a large enough effect; inconclusive = small, poorly fitted or top-dose-only effect, or another doubt; inactive = no such curve, though single readings can be large; an effect the other way counts as inactive or inconclusive. Potency is read from the fitted curve at half-maximal effect.
SMILES,Rab9 prom act,SMN2 splice enh,ELG1 genotoxic,ELG1 repair inh,FLuc counter,NPC1 prom act
COc1ccc(O)c(C(=O)CC(=O)c2ccccc2)c1,0.71µM*,1.8µM*,?,?,17µM*,0.71µM*
Clc1ccc(Cc2nc(-c3ccncc3)no2)cc1,5%,nt,7%,4%,-13%,-3%
CCOC(=O)c1csc(N/N=C2\CCCc3ccccc32)n1,1%,nt,-12%,-2%,?,-1%
Cc1ccc(Nc2ncnc3c2nc2n3CCCC2)c(Br)c1,nt,nt,nt,nt,3.8µM*,nt
CCOc1ccc(NC(=O)c2ccccc2CO)cc1,?,12%,?,?,17µM*,?
COc1cccc(CC(=O)Nc2ccc(-c3nc4ccccc4s3)cc2)c1,nt,nt,nt,nt,6µM*,nt
COc1ccc(Cc2nc(-c3ccncc3)no2)cc1,-14%,nt,8%,?,?,2%
Cc1ccc(C(=O)NC2=NCCS2)cc1,3.5µM*,nt,?,?,11µM*,2.8µM*
Cc1cc(C(=O)N/N=C/c2cccc3ccccc23)c(C)o1,19%,nt,?,30%,19µM*,13%
COc1ccccc1/C=C/C=N/NC(=O)c1ccco1,?,nt,?,?,17µM*,?
CCOc1ccc(CCNC(=O)Cn2c(C)c3cnn(-c4ccccc4)c(=O)c3c2C)cc1,nt,-1%,nt,nt,3%,nt
Cc1cc(C)nc(Nc2nc3ccccc3o2)n1,18%,nt,3%,?,-10%,23%
CC(C)C(=O)N1CCc2cc(-c3csc(N)n3)ccc21,3.5µM*,13µM*,22%,?,13µM*,?
C=C(Nc1ccc(OC)cc1)C(=O)OC,nt,7%,nt,nt,nt,nt
COc1ccc(S(=O)(=O)Cc2ccc(C(=O)NCc3cccnc3)o2)cc1,1%,-16%,-2%,15µM*,-1%,-2%
CCOc1ccc(Cl)cc1C1CC(=O)Nc2cc(OC)c(OC)c(OC)c21 (stereo unspecified),nt,-9%,nt,nt,3%,nt
Cc1cc(C)c2oc(-c3cccc(NC(=O)c4ccco4)c3)nc2c1,nt,5%,nt,nt,2.7µM*,nt
COc1cc(/C=N/Nc2nc(-c3ccc(S(=O)(=O)N(C)C)cc3)cs2)ccc1O,-9%,nt,-25%,12µM*,3.4µM*,-10%
S=c1nc2ccccc2c2nc(-c3ccccc3Cl)[nH]n12,27%,nt,-4%,?,?,16%
C=C1C2=CC(=O)OC(c3ccoc3)[C@]2(C)CCC1[C@]1(C)C=CC(=O)C(C)(C)C1CC(=O)OC (stereo partly specified),nt,-2%,nt,nt,nt,nt
O=C(Nc1ccc2c(c1)OCO2)c1cccc2c1C(=O)N(Cc1cccnc1)C2,2%,-4%,?,?,15µM*,-3%
O=C(NC1=NCCS1)c1ccc(C(F)(F)F)cc1,15%[1.84 µM],nt,?,?,11µM*,2.8µM*
COc1cc(-c2nc(-c3ccccc3)c(-c3ccc(Br)cc3)[nH]2)cc(OC)c1O,nt,8%,nt,nt,-1%,nt
Cc1ccccc1NS(=O)(=O)c1ccc2c3c(cccc13)C(=O)N2C,0%,nt,21µM*,?,2%,-5%
Cc1ccc(CNc2ccc3c(c2)ncn3C(C)C)cc1,2.8µM*,nt,9.2µM*,?,6µM*,2.2µM*
SMILES,Rab9 prom act,SMN2 splice enh,ELG1 genotoxic,ELG1 repair inh,FLuc counter,NPC1 prom act
N/C(=N\OC(=O)c1ccc([N+](=O)[O-])cc1)c1ccc(Br)cc1,3%,nt,?,?,?,8%
COc1ccc(CNC(=O)COC(=O)c2ccc(C)c(S(=O)(=O)N3CCOCC3)c2)cc1,nt,nt,3%,-18%,nt,nt
COc1ccc(NC(=O)c2ccccc2SC)cc1,2%,27%,?,?,?,2%
Cn1nccc1C(=O)Nc1ccc2c(c1)OCCO2,1.6µM*,nt,?,?,12µM*,3.2µM*
O=C(OCCOc1ccccc1F)c1cccc(S(=O)(=O)N2CCOCC2)c1,-3%,nt,0%,-3%,-11%,-1%
Cc1cc(NCc2ccccc2)n2ncc(-c3ccccc3)c2n1,0.89µM*,nt,4.1µM*,?,2.4µM*,1.6µM*
O=C(O)c1cccc(NC(=O)C2C3C=CC(C3)C2C(=O)OCC(F)(F)C(F)F)c1 (stereo unspecified),5%,-7%,6%,21%,17µM*,-2%
COc1ccccc1C(=O)/C=C/c1ccc(N2CCCCC2)c([N+](=O)[O-])c1,?,-84%,?,?,6µM*,?
Cc1ccccc1Cn1c(=O)n(Cc2ccc(Cl)cc2)c(=O)c2cccnc21,nt,-1%,nt,nt,-11%,nt
CC(C)(C)c1ccc(OCC(O)CSc2ncn[nH]2)cc1 (stereo unspecified),?,?,?,?,2.1µM*,?
O=C(CNCc1ccc(F)cc1)Nc1ccccc1[N+](=O)[O-],-6%,0%,4%,14%,-2%,-6%
COc1cc(COCC(O)CN2CCOCC2)cc(OC)c1OC (stereo unspecified),2%,-19%,2%,0%,8%,5%
CCOC(=O)c1[nH]c2ccc(F)cc2c1NC(=O)c1ccccc1C(=O)O,6%,nt,11%,?,-19%,18%
Cc1c(/C(O)=C2/C(=O)C(=O)N(Cc3cccnc3)C2c2cccs2)cnn1-c1ccccc1 (stereo unspecified),3.5µM*,-29%,?,?,-2%[2.3 µM],?
Cc1c(C(=O)OCc2nnc(-c3ccccc3)o2)oc2ccccc12,nt,nt,0%,-6%,nt,nt
O=C(c1ccc(-c2cccc(C(F)(F)F)c2)o1)N1CCOCC1,19%,28%,16µM*,?,?,24%
O=C(O/N=C\c1ccc(N2CCCCC2)c([N+](=O)[O-])c1)c1ccc(Cl)cc1Cl,-8%,-9%,-2%,-7%,-1%,-4%
COC(=O)c1[nH]c2ccc(C)cc2c1NC(=O)CN1CCN(c2ccc(F)cc2)CC1,-17%,-39%,-14%,9.2µM*,?,-12%
N#CCC(=O)Nc1ccc(C(=O)Nc2cccnc2)cc1,-3%,nt,-3%,10%,0%,-4%
CSc1nc(O)c(/C=C2\C=Nc3ccccc32)[nH]1,?,?,?,?,11µM*,21%
N#C/C(=C\c1c[nH]c2ccccc12)C(=O)NC1CC1,?,nt,?,?,7.6µM*,3.5µM*
O=C(COC(=O)c1cnccn1)c1ccc(Cl)cc1,0%,3%,2%,6%,19µM*,-5%

# Screening results from PubChem BioAssay.
